# Laboratory results reported in PubChem BioAssay.
# For some assays here: Entries with a potency or affinity are not part of this list. Activity calls are given as the source filed them.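 How the source made its calls, unless noted: active means hit in primary screen, with calcium signal over 5 SD above buffer well mean in both duplicates; inactive means the rest.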
# Experiments:
# [1] = tested on: TRPC4 beta (transient receptor potential cation channel C4), mouse; test: activators of mouse TRPC4 channel, confirmation, cell-based, Fluo4 calcium, HEK293 TRPC4beta/mu-opioid, duplicates, 10 µM (AID 2426;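 active means fluorescence ratio normalized to control raised more than 50% in primary screen plus both repeat runs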;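 further: percent rise of integrated ratio over buffer wells lacking compound which define 0%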); conditions: Fluo4 calcium fluorescence, at 10 µM; hits give high values
# [2] = tested on: transient receptor potential cation channel C4 beta (TRPC4), mouse; test: activators of mouse TRPC4 channel, confirmation, cell-based, second round, Fluo4, HEK293 TRPC4beta/mu-opioid, 1 µM (AID 2461;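 active means primary screen active and over 50% activation in each of two duplicate runs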;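 on activation: 0% = wells without test compound as baseline of integrated fluorescence ratio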); conditions: Fluo4 calcium fluorescence, at 1 µM; hits give high values
# [3] = tested on: TRPC4 (transient receptor potential cation channel C4 beta), mouse; test: positive allosteric modulators of mouse TRPC4, confirmation, cell-based, second round, Fluo-4, HEK293 TRPC4beta/mu-opioid, 1 µM (AID 2554;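 active means primary screen hit whose fluorescence ratio, in both repeats, exceeds the weak agonist control mean by 3 SD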); conditions: DAMGO EC20, Fluo-4 calcium flux, at 1 µM; hits give high values
# [4] = tested on: TRPC4 beta (transient receptor potential cation channel C4), mouse; test: positive allosteric modulators of mouse TRPC4, confirmation, cell-based, Fluo-4, HEK293 TRPC4beta/mu-opioid (AID 2555;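 active means primary screen hit whose calcium fluorescence ratio, in both repeats, exceeds the weak agonist control mean by 3 SD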); conditions: DAMGO EC20, Fluo-4 calcium flux, at 10 µM; hits give high values
# [5] = target: Short transient receptor potential channel 4 (Mus musculus) (UniProt Q9QUQ5); test: inhibitors of mouse TRPC4 channel, confirmation, cell-based, Fluo4, HEK293 TRPC4beta/mu-opioid (AID 2636;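 active means calcium signal cut by more than 3 SD below the full-agonist control yet still positive, in both repeats and the earlier primary screen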); conditions: DAMGO, Fluo4 calcium flux, at 10 µM; hits give high values
# [6] = target: Short transient receptor potential channel 4 (Mus musculus) (UniProt Q9QUQ5); test: inhibitors of mouse TRPC4 channel, confirmation, cell-based, second round, Fluo4, HEK293 TRPC4beta/mu-opioid, 1 µM (AID 2637;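 active means calcium signal ratio cut to more than 3 SD under the fully stimulated control mean yet still positive, in both repeats and the primary screen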); conditions: Fluo4 calcium flux, DAMGO, at 1 µM; hits give high values
# [7] = target: Short transient receptor potential channel 4 (Mus musculus) (UniProt Q9QUQ5); test: TRPC4 positive allosteric modulators, dose response, cell-based, HEK293 TRPC4/mu-opioid, Fluo-4 calcium, EC20 DAMGO (AID 434941;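 active means earlier screen potentiator hit that boosts the TRPC4 ion channel at some dose, with a dose response; inactive means no potentiation, no dose response, or not a prior hit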;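 further: calcium entry triggered by an EC20 dose of DAMGO at the co-expressed mu-opioid receptor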)
# [8] = target: Short transient receptor potential channel 4 (Mus musculus) (UniProt Q9QUQ5); test: mouse TRPC4 channel inhibitors, dose response, cell-based, HEK293 TRPC4/mu-opioid, Fluo-4 calcium (AID 434942;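 active means primary screen inhibitor hit that blocks the TRPC4 channel at some tested dose, yielding a dose curve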)
# [9] = target: Short transient receptor potential channel 6 (Mus musculus) (UniProt Q61143); test: inhibition of mouse TRPC6 channel, confirmation, selectivity assay for TRPC4 inhibitor project, cell-based, HEK293, membrane potential dye, duplicate (AID 434948;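 active means active in primary screen and both duplicates, each dropping signal beyond three positive-control SD with fluorescence still positive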); conditions: HEK293 TRPC6, membrane potential dye fluorescence, at 10 µM, stimulated with maximal-effect acetylcholine; hits give high values
# [10] = target: Short transient receptor potential channel 6 (Mus musculus) (UniProt Q61143); test: activation of mouse TRPC6 channel, confirmation, selectivity assay for TRPC4 activator project, cell-based, HEK293, membrane potential dye, duplicate (AID 434950;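 active means membrane potential signal rise above negative control mean plus 3 SD in both duplicates, also active in the earlier TRPC4 screen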;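 on activation: 0% = buffer only wells and 100% = acetylcholine maximal-effect wells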); conditions: HEK293 TRPC6, membrane potential fluorescence, at 10 µM; hits give high values
# [11] = target: Short transient receptor potential channel 6 (Mus musculus) (UniProt Q61143); test: TRPC6 potentiation by TRPC4 potentiator hits, confirmation, selectivity assay for TRPC4 potentiator project, HEK293 cells, membrane potential dye, duplicate (AID 434952;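 active means compound raising the membrane signal above positive-control mean plus 3 SD in both repeats, and a primary screen hit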); conditions: HEK293 TRPC6, membrane potential dye fluorescence, at 10 µM, maximal acetylcholine added after compound; hits give high values
# [12] = target: Short transient receptor potential channel 4 (Mus musculus) (UniProt Q9QUQ5); test: calcium flux activators in TRPC4/5HT1a cells, counter-screen for TRPC4 activator project, cell-based, second counter screen, HEK293 TRPC4/5HT1a, Fluo-4 (AID 434977;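 active means calcium signal rise above buffer-control mean plus 5 SD in both duplicates, and also a hit in the primary screen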;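 on activation: plate controls were assay buffer for no effect and maximal serotonin response for full effect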); conditions: Fluo-4 calcium flux, at 10 µM; hits give high values
# [13] = calcium flux inhibitors in TRPC4/5HT1a cells, confirmation, counter-screen for TRPC4 inhibitor project, cell-based, second counter screen, HEK293 TRPC4/5HT1a, Fluo-4 (AID 434978;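 active means primary screen active whose calcium signal fell more than 3 SD beyond the full-serotonin control mean in both duplicate plates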;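 further: serotonin given first at submaximal then at maximal dose after compound preincubation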); conditions: Fluo-4 calcium flux, at 10 µM, serotonin added to trigger calcium flux; hits give high values
# [14] = tested on: TRPC4 (mouse), co-expressed with 5HT1a in HEK293; test: calcium flux potentiators in TRPC4/5HT1a cells, confirmation, counter-screen for TRPC4 potentiator project, cell-based, second counter screen, HEK293 TRPC4/5HT1a, Fluo-4 (AID 434979;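 active means signal rise over 3 SD above mean of control wells given weak agonist, in both repeats and first screen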); conditions: Fluo-4 calcium flux, at 10 µM, serotonin added at its EC20 dose; hits give high values
# [15] = calcium flux activation in mu-opioid HEK293 cells, confirmation, counter-screen for TRPC4 activator project, cell-based, HEK293 mu-opioid receptor line (AID 449723); conditions: Fluo-4 calcium fluorescence, at 10 µM; hits give high values;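 further: counter screen cells carry the mu-opioid receptor alone and lack TRPC4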
# [16] = calcium flux enhancement in mu-opioid HEK293 cells, confirmation, counter-screen for TRPC4 allosteric potentiator project, cell-based, HEK293 mu-opioid receptor line (AID 449724;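 active means calcium signal rise more than 3 SD above the low-dose agonist control mean, in both duplicate plates and the primary screen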); conditions: Fluo-4 calcium flux, at 10 µM, compound added before EC20 DAMGO stimulus; hits give high values
# Sequence of Short transient receptor potential channel 6 (Mus musculus) (Q61143 whole entry, looked up): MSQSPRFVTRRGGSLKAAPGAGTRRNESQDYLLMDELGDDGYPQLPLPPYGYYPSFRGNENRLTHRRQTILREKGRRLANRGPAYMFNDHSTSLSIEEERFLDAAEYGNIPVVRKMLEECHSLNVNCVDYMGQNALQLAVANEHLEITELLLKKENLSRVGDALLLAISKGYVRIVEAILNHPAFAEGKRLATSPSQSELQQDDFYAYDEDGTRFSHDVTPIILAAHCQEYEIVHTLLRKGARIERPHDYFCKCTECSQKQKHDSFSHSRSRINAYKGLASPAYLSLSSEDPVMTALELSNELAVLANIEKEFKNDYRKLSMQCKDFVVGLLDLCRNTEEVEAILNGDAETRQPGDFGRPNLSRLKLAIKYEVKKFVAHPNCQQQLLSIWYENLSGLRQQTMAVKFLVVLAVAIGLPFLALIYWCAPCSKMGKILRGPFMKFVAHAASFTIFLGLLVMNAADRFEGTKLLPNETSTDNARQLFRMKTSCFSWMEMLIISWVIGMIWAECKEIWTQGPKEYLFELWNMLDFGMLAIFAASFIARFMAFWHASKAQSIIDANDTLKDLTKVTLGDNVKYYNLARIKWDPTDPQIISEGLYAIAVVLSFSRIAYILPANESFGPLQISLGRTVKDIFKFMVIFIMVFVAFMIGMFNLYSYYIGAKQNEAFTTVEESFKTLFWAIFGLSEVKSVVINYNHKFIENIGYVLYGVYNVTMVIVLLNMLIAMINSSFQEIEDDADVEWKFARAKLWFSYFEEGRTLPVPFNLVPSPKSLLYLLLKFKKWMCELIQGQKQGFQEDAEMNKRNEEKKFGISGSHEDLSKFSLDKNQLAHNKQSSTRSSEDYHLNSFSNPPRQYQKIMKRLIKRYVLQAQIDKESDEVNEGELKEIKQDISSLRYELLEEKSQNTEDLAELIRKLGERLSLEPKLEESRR
# Sequence of Short transient receptor potential channel 4 (Mus musculus) (Q9QUQ5 whole entry, looked up): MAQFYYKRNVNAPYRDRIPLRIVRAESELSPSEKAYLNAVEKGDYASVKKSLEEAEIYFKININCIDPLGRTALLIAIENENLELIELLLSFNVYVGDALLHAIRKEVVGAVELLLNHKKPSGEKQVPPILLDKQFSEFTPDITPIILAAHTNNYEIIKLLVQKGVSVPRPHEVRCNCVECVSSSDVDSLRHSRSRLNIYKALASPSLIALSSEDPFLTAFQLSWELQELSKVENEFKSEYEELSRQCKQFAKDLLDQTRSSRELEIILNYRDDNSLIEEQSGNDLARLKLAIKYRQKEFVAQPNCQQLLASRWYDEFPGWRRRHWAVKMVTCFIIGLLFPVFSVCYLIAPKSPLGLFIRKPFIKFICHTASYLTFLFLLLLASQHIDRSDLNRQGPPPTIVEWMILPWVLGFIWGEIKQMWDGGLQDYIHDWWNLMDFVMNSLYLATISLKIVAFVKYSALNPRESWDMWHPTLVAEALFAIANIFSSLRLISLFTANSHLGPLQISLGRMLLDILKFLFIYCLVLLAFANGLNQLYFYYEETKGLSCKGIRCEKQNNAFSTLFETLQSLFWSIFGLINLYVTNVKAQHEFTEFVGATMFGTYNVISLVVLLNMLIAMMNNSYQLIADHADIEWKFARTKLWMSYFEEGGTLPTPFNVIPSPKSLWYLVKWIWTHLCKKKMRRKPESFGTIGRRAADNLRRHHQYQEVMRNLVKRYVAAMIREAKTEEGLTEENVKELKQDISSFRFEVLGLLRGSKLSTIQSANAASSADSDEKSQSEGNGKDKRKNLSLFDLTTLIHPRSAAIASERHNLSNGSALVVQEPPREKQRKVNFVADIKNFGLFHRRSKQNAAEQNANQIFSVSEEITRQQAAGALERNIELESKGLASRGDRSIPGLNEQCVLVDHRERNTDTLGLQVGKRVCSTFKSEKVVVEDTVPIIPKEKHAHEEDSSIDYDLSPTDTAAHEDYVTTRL
Compound,activation [1],outcome [2],outcome [3],outcome [4],outcome [5],outcome [6],outcome [7],outcome [8],outcome [9],activation [10],outcome [11],activation [12],outcome [13],outcome [14],outcome [15],outcome [16],activation [15],outcome [10],activation [2],outcome [12]
Cc1cc(OCCn2ccnc2)cc(C)c1Cl,146% (active),inactive,inactive,inactive,inactive,inactive,inactive,inactive,inactive,42% (active),inactive,34.8% (active),inactive,inactive,inactive,inactive,–,–,–,–
COc1cc(OC)c(OC)cc1CCC(C)NCCC(c1ccccc1)c1ccccc1 (stereo not drawn),106% (active),inactive,inactive,inactive,inactive,inactive,inactive,inactive,inactive,28% (active),inactive,66.8% (active),inactive,inactive,–,inactive,11.2% (active),–,–,–
CCOc1ccccc1C1CC(c2ccc(Cl)cc2)Nc2nc(N)nn21 (stereo not drawn),243% (active),inactive,inactive,inactive,inactive,inactive,inactive,inactive,inactive,–,inactive,6.24% (active),inactive,inactive,inactive,inactive,–,inactive,–,–
COc1ccc(C(CNC(=O)Cc2ccc(-c3ccccc3)cc2)N(C)C)cc1 (stereo not drawn),192% (active),–,inactive,inactive,inactive,inactive,inactive,inactive,inactive,56% (active),inactive,–,inactive,inactive,inactive,inactive,–,–,112% (active),inactive
Cc1csc2c(N3CCN(C(=O)Nc4ccccc4)CC3)ncnc12,99% (active),inactive,inactive,inactive,inactive,inactive,inactive,inactive,inactive,–,inactive,48.3% (active),inactive,inactive,inactive,inactive,–,inactive,–,–
CCn1cc(CNCc2cn(-c3ccccc3C)nc2-c2ccc(OC)c(F)c2)cn1,163% (active),–,inactive,inactive,inactive,inactive,inactive,inactive,inactive,–,inactive,–,inactive,inactive,inactive,inactive,–,inactive,74% (active),inactive
NC(N)=NN=C1CCCCCCCCCCC1,95% (active),inactive,inactive,inactive,inactive,inactive,inactive,inactive,inactive,32.5% (active),inactive,32.2% (active),inactive,inactive,–,inactive,24.9% (active),–,–,–
Clc1cccc(OCCN2CCNCC2)c1,66% (active),–,inactive,inactive,inactive,inactive,inactive,inactive,inactive,–,inactive,31.1% (active),inactive,inactive,inactive,inactive,–,inactive,54% (active),–
